Reference: PubChem BioAssay AID588727 (Southern Research Specialized Biocontainment Screening …, 2011)
The whole screen tested about 350,000 compounds, of which about 450 (0.13%) were called active. The list is a sample of the results. Entries with a potency or affinity are not part of this list. Values without a mark were called inactive. No rule for the calls is given here.

Assay: inhibitors of VEEV TC-83 cytopathic effect, confirmation, Vero cells (AID 588727)
Conditions: VEEV TC-83 cytopathic effect inhibition, at 20 µM; active compounds read high unless noted

Compound | inhibition
c1ccc(C(c2c[nH]c3ccccc23)c2c[nH]c3ccccc23)nc1 | 6.07%
CCOCc1nnc(NC(=O)c2c(-c3ccccc3)noc2C)s1 | 2.18%
COC(=O)c1c(-c2ccccc2)noc1C | inactive
CCOC(=O)c1c(-c2cccc(C)c2)csc1NC(=O)C1CC=CCC1C(=O)O (configuration not stated) | 1.95%
CCC(CC)c1nnc(NC(=O)c2c(-c3ccccc3)noc2C)s1 | inactive
CCOC(=O)c1c(-c2ccc(F)cc2)csc1NC(=O)c1c(-c2ccccc2)noc1C | 9.91%
COC(=O)c1sccc1NC(=O)c1c(-c2ccccc2)noc1C | 0.71%
Cn1c(=O)c2c(nc(OCc3cccnc3)n2Cc2c(F)cccc2Cl)n(C)c1=O | inactive
Cc1ccc(NC(=O)C2CC(=O)N(c3ccc4c(c3)OCCO4)C2)nc1 (configuration not stated) | 0.81%
COc1ccc(NC(=O)c2cc(S(=O)(=O)Nc3ccc(OC)cc3)cs2)cc1 | 1.17%
O=C1CCc2cc(S(=O)(=O)N3CCC(C(=O)NC4CCCCCCC4)CC3)ccc2N1 | 0.11%
CC1CCCCN1C(=O)CSc1nc(N)cc(=O)[nH]1 (configuration not stated) | 0.79%
COC(=O)Cc1ccc(NC(=S)NCCSc2ccc(C)cc2)cc1 | 0.04%
CCOC(=O)c1cnc(N2CCOCC2)[nH]c1=O | inactive
O=c1ccc(Cl)cn1Cc1ccccc1F | 0.68%
CCCNC(=O)CSc1nnc(NC(=O)C2CC(=O)N(c3ccccc3OC)C2)s1 (configuration not stated) | 0.13%
Nc1nc(NCCO)nc(NC2CCCCC2)c1[N+](=O)[O-] | 3.17%
CN(C)CCCNc1nc(N)c([N+](=O)[O-])c(NC2CCCCC2)n1 | 1.04%
OCC1CCCCN1C(=S)NCc1ccco1 (configuration not stated) | 2.33%
O=C(NNC(=O)c1ccc2ccccc2c1)c1cccc(F)c1 | 0.5%
COc1ccccc1NS(=O)(=O)c1ccc(C(=O)N2CCN(c3ccccn3)CC2)cc1 | 12.1%
COc1cc2cc(CN(CCO)S(=O)(=O)c3ccccc3)c(=O)[nH]c2cc1OC | 2.19%
CCOC(=O)C(CC)n1cnc2sc3c(c2c1=O)CCC3 (configuration not stated) | 2.46%
COc1ccc(/C=C/C(=O)c2cc(Cl)cc(Cl)c2O)c(OC)c1 | 0.43%
CN(C)/C=C/C(=O)/C=C/c1ccc(Cl)cc1Cl | inactive

Compound | inhibition
CCc1ccc(/C=C/C(=O)c2cc(Br)ccc(=O)c2O)cc1 | 2.12%
CCNc1ccc(Br)cc(C(=O)/C=C/c2ccccc2Cl)c1=O | 2.29%
CC(=O)Nc1ccc(S(=O)(=O)Nc2ccc3c(c2)OCO3)cc1 | inactive
Cc1ccc(-c2cc(C(=O)NCCCn3ccnc3)c3ccccc3n2)s1 | 10.3%
CC(OC(=O)Cn1cnc2ccccc2c1=O)C(=O)N(C)c1ccccc1 (configuration not stated) | 1.86%
Cc1cc(SCC(=O)c2cc3ccccc3o2)nc2ccccc12 | inactive
COc1ccc(NC(=O)CSc2nc3ccccc3c(=O)n2CCC(=O)N2CCCCC2)cc1 | 10.7%
CCN(C(=O)c1cccc(Br)c1)c1ccccc1 | 1.28%
CC(=O)Nc1nonc1-c1nc2ccccc2n1CCC(C)C | 2.19%
CCC(=O)Nc1nonc1-c1nc2ccccc2n1CC(C)C | 0.38%
CCn1c(-c2nonc2NC(=O)c2ccccc2)nc2ccccc21 | inactive
N#CCCn1c(-c2nonc2NC(=O)c2ccccc2Cl)nc2ccccc21 | inactive
CCOc1ccccc1Nc1ccnc2cc(Cl)ccc12 | 0.76%
C=C1CCN([C@@H](Cc2ccccc2)C(=O)NC2CCN(Cc3ccccc3)CC2)S(=O)(=O)c2ccccc21 | inactive
CCCN1C2CCCC1CC(NC(=O)c1ccc(Br)cc1)C2 (configuration not stated) | 0.23%
CCN(CC)S(=O)(=O)c1ccc(Cl)c(C(=O)OCC(=O)c2c(N)n(C)c(=O)n(C)c2=O)c1 | 2.96%
COCCCNC(=O)c1cc(C(=O)Cc2ccccc2)c[nH]1 | 0.38%
O=C(CCn1c(=S)oc2ccccc21)Nc1cccc(O)c1 | 1.38%
COc1ccc(C2c3[nH]c4ccccc4c3CCN2C(=O)c2cn3ccccc3n2)c(F)c1 (configuration not stated) | 8.94%
COc1ccc(C2c3[nH]c4ccccc4c3CCN2C(=O)c2ccc(=O)n(C)n2)c(F)c1 (configuration not stated) | 1.1%
CCC(CC)c1nc(C(N)=O)c2[nH]c(=O)n(-c3ccc(OC)c(OC)c3)c2n1 | 1.45%
NNc1nc(-c2ccccc2)cc(-c2ccc(Br)cc2)n1 | 7.9%
CN1OC[C@@H]2CN(C(=O)C(C)(C)C)[C@H](c3cccc(Br)c3)C[C@@H]21 | inactive
c1ccc2c(-c3cc(C4CCNCC4)[nH]n3)cccc2c1 | 6.53%
Clc1ccc(-c2cc(C3CCNCC3)[nH]n2)cc1 | 0.74%

Compound | inhibition
CC(OC(=O)c1cc(S(=O)(=O)N2CCOCC2)ccc1F)C(=O)NCC1CCCCC1 (configuration not stated) | 0.1%
O=C(N/N=C/c1cccnc1)c1ccc(NC(=O)c2ccccc2Cl)cc1 | 1.2%
O=C(NCCN1CCN(C(=O)c2cccc(OC(F)F)c2)CC1)c1cccc(OC(F)F)c1 | 0.88%
O=C(N[C@@H]1CCC(=O)N(CC[C@H](Sc2ccc(Br)cc2)c2ccccc2)CC1)OCc1ccccc1 | 1.21%
Cc1ccc(-c2csc(NC(=O)/C=C/c3cccs3)n2)cc1C | 7.86%
O=C(/C=C/c1cccs1)Nc1nc(-c2ccccc2)cs1 | 10.2%
COc1ccc(OC)c(/C=N/n2c(COc3ccccc3)n[nH]c2=S)c1 | 1.2%
Cc1sc(NC(=S)NC(=O)c2ccco2)c(C#N)c1C | 0.86%
Cc1sc(NC(=S)NC(=O)c2ccccc2)c(C#N)c1C | 1.72%
Cc1cccc(S(=O)(=O)N(C)C[C@H]2OCc3cn(nn3)CCCC(=O)N([C@@H](C)CO)C[C@@H]2C)c1 | 0.62%
O=S(=O)(c1ccc(F)cc1)N1CCC2(CC1)OCCO2 | 0.49%
COC(C[C@H](O)C[C@H](O)[C@@H](C)OCc1ccccc1)OC | 0.19%
CCn1c(C)nc2cc(C(=O)OCCC(F)(F)F)ccc21 | 8.24%
CCn1c(C)nc2cc(C(=O)OC)ccc21 | 0.32%
Cc1cc(C)nc(NS(=O)(=O)c2ccc(NC(=O)c3ccc(N4C(=O)CCC4=O)cc3)cc2)n1 | inactive
Nc1ccn([C@@H]2O[C@H](CO)[C@@H](O)[C@@H]2O)c(=O)n1 | inactive
Nc1ccn([C@@H]2O[C@H](CO)[C@@H](O)[C@H]2O)c(=O)n1 | 0.98%
CNC(=S)N(Cc1ccccc1)Cc1cccnc1 | 3.13%
CCOC(=O)c1c(NC(=O)CSc2nnc(-c3ccccc3)o2)sc(C(C)=O)c1C | 2.08%
CC(OC(=O)/C=C/c1cccc(C(F)(F)F)c1)C(=O)NC1CCCCC1C (configuration not stated) | 3.48%
Cc1ccc(NC(=O)/C(C#N)=N/Nc2ccc(C(=O)O)cc2)c(C)c1 | 1.78%
CNC(=O)C(=O)Nc1ccc(C)cc1C | 0.04%
C/C(=N\N=C1\NC(=O)C(Cc2ccccc2)S1)c1ccccc1 (configuration not stated) | 1.26%
CCOC(=O)c1ccc(CC2S/C(=C(\C#N)C(C)=O)NC2=O)cc1 (configuration not stated) | 1.08%
CC(=O)/C(C#N)=C1\NC(=O)C(Cc2ccc(F)cc2)S1 (configuration not stated) | 9.23%

Compound | inhibition
CC(C)=N/N=C1/NC(=O)C(Cc2ccccc2)S1 (configuration not stated) | 2.54%
CN1CCN(c2nc3cc(N4CCOCC4)ccc3s2)CC1 | inactive
CN1CCN(c2ccc3nccnc3c2)CC1 | 0.19%
O=C1CNC(=O)/C(=C\c2ccc(F)cc2)N1 | inactive
CCOC(=O)COc1cc2c3c(c(=O)oc2cc1C)CCCC3 | 1.83%
CCOC(=O)CSc1nnc(NC(=O)CN2CCCCC2)s1 | inactive
CC(=O)Nc1ccc(S(=O)(=O)N(C)CC(=O)OC(C)C(=O)NC2(C#N)CCCCC2)cc1 (configuration not stated) | 0.4%
COc1ccc(NC(=O)COc2ccc(CNCCCN3CCOCC3)cc2OC)cc1 | inactive
CCOc1cc(CNCCCN2CCOCC2)ccc1OCC(=O)NC(C)(C)C | 0.44%
CCCCn1c(=S)[nH]c2ncccc2c1=O | 1.76%
COc1ccc(N2CCN(CCCn3c(=S)[nH]c4ncccc4c3=O)CC2)cc1 | 26.7%
Cc1ccc2oc(=O)cc(/C=C/c3ccccc3)c2c1 | 0.72%
Cc1ccccc1C(=O)NN1C(=O)CSC1=S | 0.35%
CCc1ccc(C2CC(=O)N(c3cccc(F)c3)C3=C2C(=O)OC3)cc1 (configuration not stated) | inactive
COc1ccc(CNC(=O)[C@H](Cc2c[nH]c3ccccc23)NC(=O)[C@@H]2Cc3ccccc3CN2)cc1 | inactive
CC(C)C[C@H](NC(=O)[C@@H]1Cc2ccccc2CN1)C(=O)Nc1ccc(C(C)C)cc1 | 0.75%
Cc1ccc(NC(=O)[C@H](NC(=O)[C@@H]2Cc3ccccc3CN2)c2ccccc2)c(C)c1 | 1.71%
COc1ccccc1CNC(=O)[C@H](Cc1c[nH]c2ccccc12)NC(=O)[C@@H]1Cc2ccccc2CN1 | 0.04%
Cc1cccc(NC(=O)[C@@H](CC(C)C)NC(=O)[C@@H]2Cc3ccccc3CN2)c1 | inactive
Cc1ccc(NC(=O)[C@H](Cc2ccccc2)NC(=O)[C@@H]2Cc3ccccc3CN2)c(C)c1 | 1.94%
CC(NC(=O)[C@H](Cc1c[nH]c2ccccc12)NC(=O)[C@@H]1Cc2ccccc2CN1)c1ccccc1 (some centres not stated) | inactive
Cc1cc(C)cc(NC(=O)[C@H](Cc2c[nH]c3ccccc23)NC(=O)[C@@H]2Cc3ccccc3CN2)c1 | 0.29%
